Entries with a potency or affinity are not part of this list.
The compounds below were run on Candida albicans. Settings: 20 µM.

**Q.** How did the Inhibition turn out when `CN1C(=O)COc2c(C(=O)NC3CN4CCC3CC4)cc(Cl)cc21.Cl` (stereo not drawn) was run?
**A.** 2.68%

**Q.** How did the Inhibition turn out when `COc1cc(CNC(=O)CCCC/C=C\C(C)C)ccc1O` [ZUCAPSAICIN] was run?
**A.** 4.72%

**Q.** For `NCCc1ccccn1`, which Inhibition is on record?
**A.** 3.53%

**Q.** Which Inhibition does the source give for `Cc1c(OCC(F)(F)F)ccnc1C[S+]([O-])c1nc2ccccc2[nH]1` (stereo not drawn) [LANSOPRAZOLE] here?
**A.** 9.31%

**Q.** With `C[C@]12CC[C@H]3[C@@H](CCC4=CC(=O)CC[C@@H]43)[C@@H]1CC[C@@H]2O` [NANDROLONE] as the compound, how does the Inhibition read?
**A.** 7.15%

**Q.** With `CN1CC[C@@]23CCCC[C@@H]2[C@@H]1Cc1ccc(O)cc13.O=C(O)C(O)C(O)C(=O)O` as the compound, how does the Inhibition read?
**A.** 2.27%

**Q.** `CN1C(=O)CN=C(c2ccccc2)c2cc(Cl)ccc21` [DIAZEPAM] was tested. Which Inhibition did it give?
**A.** 2.62%

**Q.** How did the Inhibition turn out when `C#C[C@]1(O)CC[C@H]2[C@@H]3CCC4=CC(=O)CC[C@@H]4[C@H]3CC[C@@]21C` [NORETHINDRONE] was run?
**A.** 4.82%

**Q.** How did the Inhibition turn out when `COc1cc2c(cc1OC)[C@@]13CCN4CC5=CCO[C@H]6CC(=O)N2[C@H]1[C@H]6[C@H]5C[C@H]43` [BRUCINE] was run?
**A.** 2.36%

**Q.** `O=C1CN=C(c2ccccc2)c2cc([N+](=O)[O-])ccc2N1` [NITRAZEPAM] was tested. Which Inhibition did it give?
**A.** 3.29%

**Q.** How did the Inhibition turn out when `Cl.O.Oc1ccc2c3c1O[C@H]1c4[nH]c5ccccc5c4C[C@@]4(O)C(C2)N(CC2CC2)CC[C@]314` was run?
**A.** 6.31%

**Q.** `O.O=P1(N(CCCl)CCCl)NCCCO1` (stereo not drawn) [CYCLOPHOSPHAMIDE] was tested. Which Inhibition did it give?
**A.** 0.13%

**Q.** With `Nc1nc2ccc(Cl)cc2c2nc(-c3ccco3)nn12` [CGS-15943] as the compound, how does the Inhibition read?
**A.** 6.09%

**Q.** How did the Inhibition turn out when `C#CCN(C)[C@H](C)Cc1ccccc1.Cl` [SELEGILINE HYDROCHLORIDE] was run?
**A.** 4.68%

**Q.** How did the Inhibition turn out when `C=C(C)CN1CC[C@]23c4c5ccc(O)c4O[C@H]2c2[nH]c4ccccc4c2C[C@@]3(O)C1C5.Cl.O` was run?
**A.** 1.9%

**Q.** With `C[C@]12CC[C@H](O)CC1=CC[C@@H]1[C@@H]2CC[C@@]2(C)[C@H]1CC[C@]2(C)O` [METHANDRIOL] as the compound, how does the Inhibition read?
**A.** 4.69%

**Q.** `c1ccc(Cn2ccnc2)cc1` was tested. Which Inhibition did it give?
**A.** 2.99%

**Q.** `CNS(=O)(=O)Cc1ccc2[nH]cc(CCN(C)C)c2c1.O=C(O)CCC(=O)O` [SUMATRIPTAN SUCCINATE] was tested. Which Inhibition did it give?
**A.** 4.97%

**Q.** `CN(C)CCc1c[nH]c2ccc(Cn3cncn3)cc12.O=C(O)c1ccccc1` [RIZATRIPTAN BENZOATE] was tested. Which Inhibition did it give?
**A.** 5.06%

**Q.** For `Cc1ccc(-c2nc3ccc(C)cn3c2CC(=O)N(C)C)cc1.Cc1ccc(-c2nc3ccc(C)cn3c2CC(=O)N(C)C)cc1.O=C(O)C(O)C(O)C(=O)O` [ZOLPIDEM TARTRATE], which Inhibition is on record?
**A.** 4.32%

**Q.** `CC(COc1ccccc1)N(CCCl)Cc1ccccc1.Cl` (stereo not drawn) [PHENOXYBENZAMINE HYDROCHLORIDE] was tested. Which Inhibition did it give?
**A.** 4.97%

**Q.** For `CN(C)C(=O)C(CCN1CCC(O)(c2ccc(Cl)cc2)CC1)(c1ccccc1)c1ccccc1.Cl` [LOPERAMIDE HYDROCHLORIDE], which Inhibition is on record?
**A.** 2.32%

**Q.** How did the Inhibition turn out when `CC[N+](C)(C)c1cccc(O)c1.[Cl-]` [EDROPHONIUM CHLORIDE] was run?
**A.** 2.22%

**Q.** With `Brc1c(NC2=NCCN2)ccc2nccnc12` [BRIMONIDINE] as the compound, how does the Inhibition read?
**A.** 3.99%

**Q.** For `COC(=O)C[C@](O)(CCCC(C)(C)O)C(=O)O[C@@H]1C(OC)=C[C@]23CCCN2CCc2cc4c(cc2[C@H]13)OCO4` [OMACETAXINE MEPESUCCINATE], which Inhibition is on record?
**A.** 3.16%

**Q.** `CCOC(=O)C1=C(COCCN)NC(C)=C(C(=O)OC)C1c1ccccc1Cl` (stereo not drawn) [AMLODIPINE] was tested. Which Inhibition did it give?
**A.** 4.94%

**Q.** `CN1CCC[C@H]1c1cccnc1` [NICOTINE] was tested. Which Inhibition did it give?
**A.** 1.61%

**Q.** For `COC(=O)C1=C(C)NC(C)=C(C(=O)OC)C1c1ccccc1[N+](=O)[O-]` [NIFEDIPINE], which Inhibition is on record?
**A.** 4.72%

**Q.** How did the Inhibition turn out when `CC(C)NCC(O)COc1cccc2[nH]ccc12` (stereo not drawn) [PINDOLOL] was run?
**A.** 3.5%

**Q.** With `CN1C(=O)CN=C(c2ccccc2)c2cc([N+](=O)[O-])ccc21` [NIMETAZEPAM] as the compound, how does the Inhibition read?
**A.** 0.89%

**Q.** For `c1ccc2c(c1)Nc1ccccc1S2` [PHENOTHIAZINE], which Inhibition is on record?
**A.** 4.65%

**Q.** `COc1ccc2[nH]cc(CCN)c2c1` [5-METHOXYTRYPTAMINE] was tested. Which Inhibition did it give?
**A.** 3.97%

**Q.** With `Br.COc1ccc2c3c1O[C@H]1C[C@@H](O)C=C[C@@]31CCN(C)C2` [GALANTAMINE HYDROBROMIDE] as the compound, how does the Inhibition read?
**A.** 3.12%

**Q.** Which Inhibition does the source give for `C[C@]12Cc3c[nH]nc3C[C@@H]1CC[C@@H]1[C@@H]2CC[C@@]2(C)[C@H]1CC[C@]2(C)O` [STANOZOLOL] here?
**A.** 8.82%

What follows are compounds tested on Cryptococcus neoformans. Settings: Concentration 20 uM; ASSAY_TEST Inhibition of Fungal Growth; detection method Resazurin; Absorption (OD600-OD570); plate type 384well; NBS; CORNING #3640.

**Q.** For `CN1C(=O)COc2c(C(=O)NC3CN4CCC3CC4)cc(Cl)cc21.Cl` (stereo not drawn), which Inhibition is on record?
**A.** -3.23%

**Q.** How did the Inhibition turn out when `COc1cc(CNC(=O)CCCC/C=C\C(C)C)ccc1O` [ZUCAPSAICIN] was run?
**A.** -5.9%

**Q.** For `NCCc1ccccn1`, which Inhibition is on record?
**A.** -5.04%

**Q.** With `Cc1c(OCC(F)(F)F)ccnc1C[S+]([O-])c1nc2ccccc2[nH]1` (stereo not drawn) [LANSOPRAZOLE] as the compound, how does the Inhibition read?
**A.** -23.82%

**Q.** With `C[C@]12CC[C@H]3[C@@H](CCC4=CC(=O)CC[C@@H]43)[C@@H]1CC[C@@H]2O` [NANDROLONE] as the compound, how does the Inhibition read?
**A.** -1.13%

**Q.** How did the Inhibition turn out when `CN1CC[C@@]23CCCC[C@@H]2[C@@H]1Cc1ccc(O)cc13.O=C(O)C(O)C(O)C(=O)O` was run?
**A.** -5.99%

**Q.** With `CN1C(=O)CN=C(c2ccccc2)c2cc(Cl)ccc21` [DIAZEPAM] as the compound, how does the Inhibition read?
**A.** -1.5%

**Q.** `C#C[C@]1(O)CC[C@H]2[C@@H]3CCC4=CC(=O)CC[C@@H]4[C@H]3CC[C@@]21C` [NORETHINDRONE] was tested. Which Inhibition did it give?
**A.** 0.28%

**Q.** For `COc1cc2c(cc1OC)[C@@]13CCN4CC5=CCO[C@H]6CC(=O)N2[C@H]1[C@H]6[C@H]5C[C@H]43` [BRUCINE], which Inhibition is on record?
**A.** -1.81%

**Q.** Which Inhibition does the source give for `O=C1CN=C(c2ccccc2)c2cc([N+](=O)[O-])ccc2N1` [NITRAZEPAM] here?
**A.** 1.38%

**Q.** For `Cl.O.Oc1ccc2c3c1O[C@H]1c4[nH]c5ccccc5c4C[C@@]4(O)C(C2)N(CC2CC2)CC[C@]314`, which Inhibition is on record?
**A.** -5.72%

**Q.** Which Inhibition does the source give for `O.O=P1(N(CCCl)CCCl)NCCCO1` (stereo not drawn) [CYCLOPHOSPHAMIDE] here?
**A.** 1.2%

**Q.** How did the Inhibition turn out when `Nc1nc2ccc(Cl)cc2c2nc(-c3ccco3)nn12` [CGS-15943] was run?
**A.** -14.37%

**Q.** `C#CCN(C)[C@H](C)Cc1ccccc1.Cl` [SELEGILINE HYDROCHLORIDE] was tested. Which Inhibition did it give?
**A.** 1.77%

**Q.** With `C=C(C)CN1CC[C@]23c4c5ccc(O)c4O[C@H]2c2[nH]c4ccccc4c2C[C@@]3(O)C1C5.Cl.O` as the compound, how does the Inhibition read?
**A.** -7.24%

**Q.** How did the Inhibition turn out when `C[C@]12CC[C@H](O)CC1=CC[C@@H]1[C@@H]2CC[C@@]2(C)[C@H]1CC[C@]2(C)O` [METHANDRIOL] was run?
**A.** 2.63%

**Q.** How did the Inhibition turn out when `c1ccc(Cn2ccnc2)cc1` was run?
**A.** 0.79%

**Q.** With `CNS(=O)(=O)Cc1ccc2[nH]cc(CCN(C)C)c2c1.O=C(O)CCC(=O)O` [SUMATRIPTAN SUCCINATE] as the compound, how does the Inhibition read?
**A.** -9.65%

**Q.** How did the Inhibition turn out when `CN(C)CCc1c[nH]c2ccc(Cn3cncn3)cc12.O=C(O)c1ccccc1` [RIZATRIPTAN BENZOATE] was run?
**A.** -5.39%

**Q.** How did the Inhibition turn out when `Cc1ccc(-c2nc3ccc(C)cn3c2CC(=O)N(C)C)cc1.Cc1ccc(-c2nc3ccc(C)cn3c2CC(=O)N(C)C)cc1.O=C(O)C(O)C(O)C(=O)O` [ZOLPIDEM TARTRATE] was run?
**A.** -1.23%

**Q.** How did the Inhibition turn out when `CC(COc1ccccc1)N(CCCl)Cc1ccccc1.Cl` (stereo not drawn) [PHENOXYBENZAMINE HYDROCHLORIDE] was run?
**A.** -10.83%

**Q.** For `CN(C)C(=O)C(CCN1CCC(O)(c2ccc(Cl)cc2)CC1)(c1ccccc1)c1ccccc1.Cl` [LOPERAMIDE HYDROCHLORIDE], which Inhibition is on record?
**A.** -15.04%

**Q.** With `CC[N+](C)(C)c1cccc(O)c1.[Cl-]` [EDROPHONIUM CHLORIDE] as the compound, how does the Inhibition read?
**A.** -6.73%

**Q.** For `Brc1c(NC2=NCCN2)ccc2nccnc12` [BRIMONIDINE], which Inhibition is on record?
**A.** -1.44%

**Q.** With `COC(=O)C[C@](O)(CCCC(C)(C)O)C(=O)O[C@@H]1C(OC)=C[C@]23CCCN2CCc2cc4c(cc2[C@H]13)OCO4` [OMACETAXINE MEPESUCCINATE] as the compound, how does the Inhibition read?
**A.** 1.94%

**Q.** How did the Inhibition turn out when `CCOC(=O)C1=C(COCCN)NC(C)=C(C(=O)OC)C1c1ccccc1Cl` (stereo not drawn) [AMLODIPINE] was run?
**A.** -10.38%

**Q.** With `CN1CCC[C@H]1c1cccnc1` [NICOTINE] as the compound, how does the Inhibition read?
**A.** -2.7%

**Q.** With `COC(=O)C1=C(C)NC(C)=C(C(=O)OC)C1c1ccccc1[N+](=O)[O-]` [NIFEDIPINE] as the compound, how does the Inhibition read?
**A.** -4.99%

**Q.** How did the Inhibition turn out when `CC(C)NCC(O)COc1cccc2[nH]ccc12` (stereo not drawn) [PINDOLOL] was run?
**A.** -9.82%

**Q.** How did the Inhibition turn out when `CN1C(=O)CN=C(c2ccccc2)c2cc([N+](=O)[O-])ccc21` [NIMETAZEPAM] was run?
**A.** -7.7%

**Q.** For `c1ccc2c(c1)Nc1ccccc1S2` [PHENOTHIAZINE], which Inhibition is on record?
**A.** 6.01%

**Q.** How did the Inhibition turn out when `COc1ccc2[nH]cc(CCN)c2c1` [5-METHOXYTRYPTAMINE] was run?
**A.** -39.41%

**Q.** How did the Inhibition turn out when `Br.COc1ccc2c3c1O[C@H]1C[C@@H](O)C=C[C@@]31CCN(C)C2` [GALANTAMINE HYDROBROMIDE] was run?
**A.** -5.72%

**Q.** Which Inhibition does the source give for `C[C@]12Cc3c[nH]nc3C[C@@H]1CC[C@@H]1[C@@H]2CC[C@@]2(C)[C@H]1CC[C@]2(C)O` [STANOZOLOL] here?
**A.** -7.23%

— ChEMBL document CHEMBL4513141, “CO-ADD screening of NIH (USA) - Clinical Collection” (2021)
